Results from paper PMC8384837, “Expanding the binding specificity for RNA recognition by a PUF domain”.
Substitutions are numbered along the chain they refer to.

How the values were obtained:
Test in all cases: yeast three-hybrid, YBZ-1, SC-Leu-His + 0.5 mM 3-AT, 4 days
Details in all cases: tags: N-Gal4 AD-HA kept; label: inside an RPR1-promoter hybrid RNA with tandem MS2 sites; ssRNA
PUM1 PUF domain R8-KWF = PUM1 PUF domain R8-KWF (Homo sapiens, UniProt Q14671 828-1176, N1122K;Y1123W;Q1126F)
Outline: (§1)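 The interaction score is the log change in variant frequency from input to selection. Scores were computed in log2 with a pseudocount of 1 for absent variants, using Illumina sequencing of PCR-amplified repeat regions. The input came from four days on SC-Leu and the selection from four days on SC-Leu-His + 0.5 mM 3-AT. The cells were strain YBZ-1 (LexA–MS2 coat fusion, HIS3 reporter) co-expressing Pumilio-1 PUF domain libraries and matching RNA elements from a centromeric plasmid.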

PUM1 PUF domain R8-PYF = PUM1 PUF domain R8-PYF (Homo sapiens, UniProt Q14671 828-1176, N1122P;Q1126F)
Outline: as §1

PUM1 PUF domain R6-FRV = molecular target: T1, PUM1 PUF domain R6-FRV (Homo sapiens, UniProt Q14671 828-1176, N1043F;Y1044R;Q1047V)
T1 sequence: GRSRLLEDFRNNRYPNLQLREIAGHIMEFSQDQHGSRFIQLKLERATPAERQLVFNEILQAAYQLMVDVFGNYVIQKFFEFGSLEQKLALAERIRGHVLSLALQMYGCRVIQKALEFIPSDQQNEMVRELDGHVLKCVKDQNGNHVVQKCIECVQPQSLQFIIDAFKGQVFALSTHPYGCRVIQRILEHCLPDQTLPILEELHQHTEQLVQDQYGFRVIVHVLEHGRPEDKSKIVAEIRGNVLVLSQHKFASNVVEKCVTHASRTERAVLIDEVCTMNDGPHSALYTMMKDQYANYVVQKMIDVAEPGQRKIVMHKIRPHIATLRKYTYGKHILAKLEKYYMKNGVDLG
Outline: as §1

PUM1 PUF domain R5-GQC = PUM1 PUF domain R5-GQC (Homo sapiens, UniProt Q14671 828-1176, C1007G;R1008Q;Q1011C)
Outline: as §1

PUM1 PUF domain R4-RMI = PUM1 PUF domain R4-RMI (Homo sapiens, UniProt Q14671 828-1176, N971R;H972M;Q975I)
Outline: as §1

PUM1 PUF domain R5-DRN = PUM1 PUF domain R5-DRN (Homo sapiens, UniProt Q14671 828-1176, C1007D;Q1011N)
Outline: as §1

PUM1 PUF domain R4-DFM = PUM1 PUF domain R4-DFM (Homo sapiens, UniProt Q14671 828-1176, N971D;H972F;Q975M)
Outline: as §1

PUM1 PUF domain R3-RTM = PUM1 PUF domain R3-RTM (Homo sapiens, UniProt Q14671 828-1176, C935R;R936T;Q939M)
Outline: as §1

PUM1 PUF domain R3-KFN = PUM1 PUF domain R3-KFN (Homo sapiens, UniProt Q14671 828-1176, C935K;R936F;Q939N)
Outline: as §1

PUM1 PUF domain R3-IFK = PUM1 PUF domain R3-IFK (Homo sapiens, UniProt Q14671 828-1176, C935I;R936F;Q939K)
Outline: as §1

PUM1 PUF domain R5-VNR = PUM1 PUF domain R5-VNR (Homo sapiens, UniProt Q14671 828-1176, C1007V;R1008N;Q1011R)
Outline: as §1

PUM1 PUF domain R5-RLM = PUM1 PUF domain R5-RLM (Homo sapiens, UniProt Q14671 828-1176, C1007R;R1008L;Q1011M)
Outline: as §1

PUM1 PUF domain R5-PHS = PUM1 PUF domain R5-PHS (Homo sapiens, UniProt Q14671 828-1176, C1007P;R1008H;Q1011S)
Outline: as §1

PUM1 PUF domain R1-GFE = PUM1 PUF domain R1-GFE (Homo sapiens, UniProt Q14671 828-1176, S863G;R864F;Q867E)
Outline: as §1

PUM1 PUF domain R1-RKK = PUM1 PUF domain R1-RKK (Homo sapiens, UniProt Q14671 828-1176, S863R;R864K;Q867K)
Outline: as §1

PUM1 PUF domain R1-KGT = PUM1 PUF domain R1-KGT (Homo sapiens, UniProt Q14671 828-1176, S863K;R864G;Q867T)
Outline: as §1

PUM1 PUF domain R6-TWD = molecular target: T2, PUM1 PUF domain R6-TWD (Homo sapiens, UniProt Q14671 828-1176, N1043T;Y1044W;Q1047D)
T2 sequence: T1 sequence with F216T, R217W, V220D
Outline: as §1

PUM1 PUF domain R2-EWG = PUM1 PUF domain R2-EWG (Homo sapiens, UniProt Q14671 828-1176, N899E;Y900W;Q903G)
Outline: as §1

Sequence: GGCUAGAACUAGUGGAUCCCCCGGCGCCCGGCGGCUCGAGCCCGGGUAAGCGUAAAUAGUCUGCAUGCCGCCGGGCGCCAUGCCUGCAGGUCGACUCUAGAAAACAUG
- binding signal (PUM1 PUF domain R8-KWF): 4.32 log2 enrichment (interaction score)
- binding signal (PUM1 PUF domain R8-PYF): 5.02 log2 enrichment (interaction score)

Sequence: GGCUAGAACUAGUGGAUCCCCCGGCGCCCGGCGGCUCGAGCCCGGGUAAGUGUAAAUAGUCUGCAUGCCGCCGGGCGCCAUGCCUGCAGGUCGACUCUAGAAAACAUG
- binding signal (PUM1 PUF domain R6-FRV): 2.7 log2 enrichment (interaction score)
- binding signal (PUM1 PUF domain R5-GQC): 3.41 log2 enrichment (interaction score)
- binding signal (PUM1 PUF domain R4-RMI): 3.31 log2 enrichment (interaction score)
- binding signal (PUM1 PUF domain R5-DRN): 3.15 log2 enrichment (interaction score)
- binding signal (PUM1 PUF domain R4-DFM): 5.89 log2 enrichment (interaction score)

Sequence: GGCUAGAACUAGUGGAUCCCCCGGCGCCCGGCGGCUCGAGCCCGGGUAAGUGUAAUUAGUCUGCAUGCCGCCGGGCGCCAUGCCUGCAGGUCGACUCUAGAAAACAUG
- binding signal (PUM1 PUF domain R3-RTM): 2.52 log2 enrichment (interaction score)
- binding signal (PUM1 PUF domain R3-KFN): 3.99 log2 enrichment (interaction score)
- binding signal (PUM1 PUF domain R3-IFK): 2.58 log2 enrichment (interaction score)

Sequence: GGCUAGAACUAGUGGAUCCCCCGGCGCCCGGCGGCUCGAGCCCGGGUAAGUGUUAAUAGUCUGCAUGCCGCCGGGCGCCAUGCCUGCAGGUCGACUCUAGAAAACAUG
- binding signal (PUM1 PUF domain R5-VNR): 2.69 log2 enrichment (interaction score)
- binding signal (PUM1 PUF domain R5-RLM): 2.52 log2 enrichment (interaction score)

Sequence: GGCUAGAACUAGUGGAUCCCCCGGCGCCCGGCGGCUCGAGCCCGGGUAAGUGUGAAUAGUCUGCAUGCCGCCGGGCGCCAUGCCUGCAGGUCGACUCUAGAAAACAUG
- binding signal (PUM1 PUF domain R5-PHS): 2.78 log2 enrichment (interaction score)

Sequence: GGCUAGAACUAGUGGAUCCCCCGGCGCCCGGCGGCUCGAGCCCGGGUAAGUGUAAAUGGUCUGCAUGCCGCCGGGCGCCAUGCCUGCAGGUCGACUCUAGAAAACAUG
- binding signal (PUM1 PUF domain R1-GFE): 4.79 log2 enrichment (interaction score)

Sequence: GGCUAGAACUAGUGGAUCCCCCGGCGCCCGGCGGCUCGAGCCCGGGUAAGUGUAAAUUGUCUGCAUGCCGCCGGGCGCCAUGCCUGCAGGUCGACUCUAGAAAACAUG
- binding signal (PUM1 PUF domain R1-GFE): 0.52 log2 enrichment (interaction score)
- binding signal (PUM1 PUF domain R1-RKK): 3.57 log2 enrichment (interaction score)
- binding signal (PUM1 PUF domain R1-KGT): 3.61 log2 enrichment (interaction score)

Sequence: GGCUAGAACUAGUGGAUCCCCCGGCGCCCGGCGGCUCGAGCCCGGGUAAGUGUCAAUAGUCUGCAUGCCGCCGGGCGCCAUGCCUGCAGGUCGACUCUAGAAAACAUG
- binding signal (PUM1 PUF domain R5-DRN): 1.45 log2 enrichment (interaction score)
- binding signal (PUM1 PUF domain R5-RLM): 1.79 log2 enrichment (interaction score)

Sequence: GGCUAGAACUAGUGGAUCCCCCGGCGCCCGGCGGCUCGAGCCCGGGUAAGUGAAAAUAGUCUGCAUGCCGCCGGGCGCCAUGCCUGCAGGUCGACUCUAGAAAACAUG
- binding signal (PUM1 PUF domain R6-TWD): 3.18 log2 enrichment (interaction score)

Sequence: GGCUAGAACUAGUGGAUCCCCCGGCGCCCGGCGGCUCGAGCCCGGGUAAGUGUACAUAGUCUGCAUGCCGCCGGGCGCCAUGCCUGCAGGUCGACUCUAGAAAACAUG
- binding signal (PUM1 PUF domain R4-DFM): 5.35 log2 enrichment (interaction score)

Sequence: GGCUAGAACUAGUGGAUCCCCCGGCGCCCGGCGGCUCGAGCCCGGGUAAGUGUAAAUCGUCUGCAUGCCGCCGGGCGCCAUGCCUGCAGGUCGACUCUAGAAAACAUG
- binding signal (PUM1 PUF domain R1-KGT): 4.83 log2 enrichment (interaction score)

Sequence: GGCUAGAACUAGUGGAUCCCCCGGCGCCCGGCGGCUCGAGCCCGGGUAAGUGUAAAAAGUCUGCAUGCCGCCGGGCGCCAUGCCUGCAGGUCGACUCUAGAAAACAUG
- binding signal (PUM1 PUF domain R2-EWG): 8.11 log2 enrichment (interaction score)

Sequence: GGCUAGAACUAGUGGAUCCCCCGGCGCCCGGCGGCUCGAGCCCGGGUAAGUGUAAAGAGUCUGCAUGCCGCCGGGCGCCAUGCCUGCAGGUCGACUCUAGAAAACAUG
- binding signal (PUM1 PUF domain R2-EWG): 4.05 log2 enrichment (interaction score)
